# Sampled rows, rich in hits. Any-hit rate of the full collection: about 3.5%.
# MITF primary: MITF inhibitors, primary screen, biochemical, AlphaScreen, human. actives 0.91% (n = 650,000). inhibition, % at 2.6 µM. AlphaScreen MITF homodimerization, bead proximity signal. Microphthalmia-associated transcription factor (Homo sapiens), O75030; in the data active = inhibition above about 50%;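 also: 0% = vehicle wells with protein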
# Target sequence (O75030 whole entry, looked up): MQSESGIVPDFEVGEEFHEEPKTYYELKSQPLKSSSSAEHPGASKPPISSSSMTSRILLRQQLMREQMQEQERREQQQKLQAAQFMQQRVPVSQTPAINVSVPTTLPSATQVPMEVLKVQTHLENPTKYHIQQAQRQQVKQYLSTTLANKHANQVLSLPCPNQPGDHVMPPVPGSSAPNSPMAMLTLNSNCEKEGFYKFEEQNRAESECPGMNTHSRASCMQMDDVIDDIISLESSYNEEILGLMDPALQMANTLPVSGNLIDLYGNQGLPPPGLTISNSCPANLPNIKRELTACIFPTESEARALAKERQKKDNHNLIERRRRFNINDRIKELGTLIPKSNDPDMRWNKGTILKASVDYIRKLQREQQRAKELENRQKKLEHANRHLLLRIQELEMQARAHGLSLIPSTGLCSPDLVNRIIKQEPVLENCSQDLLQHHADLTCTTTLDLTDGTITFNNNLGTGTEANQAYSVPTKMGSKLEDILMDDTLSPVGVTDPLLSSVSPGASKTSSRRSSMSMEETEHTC
# FBW7 activator: FBW7 E3 ligase activators, primary screen, biochemical, AlphaScreen, human; normalized activity (activation), % at 26.1 µM; actives 0.13% (n = 650,000); AID 1259310, 2017; AlphaScreen FBW7–phospho-cyclin E peptide binding, activator screen; in the data active = normalized activity above about 1.9%;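 also: purified mutant Fbw7 with reduced substrate affinity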
# GPR151 activ: activators of human GPR151, primary screen, cell-based, PathHunter beta-arrestin, luminescence; PathHunter beta-arrestin GPR151 cells; activation, % at 11.2 µM; actives 1% (n = 650,000); AID 1508602, 2020; in the data active = activation above about 4.9%;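 also: 0% = median of compound wells and 100% = cells with positive control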
# TEAD-YAP block: TEAD-YAP interaction inhibition, primary screen, TEAD-YAP interaction inhibitor project, luminescence, HEK-TIYL cells. TEAD-Gal4/YAP UAS-luciferase luminescence. inhibition, % at 9.12 µM. actives 1.4% (n = 640,000); in the data active = inhibition above about 32%;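 also: 0% = median of test compound wells and 100% = reference inhibitor wells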
# GPR151 confirm: GPR151 activators, triplicate retest, confirmation, cell-based, PathHunter beta-arrestin, luminescence; shares compounds with GPR151 activ; GPR151 PathHunter beta-arrestin cells, 90 min; % of EA-reagent control over plate median; activation, % at 11.2 µM; 6,700 tested, under 10 active; AID 1508609, 2020;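 active = mean percent activation across replicates above the confirmation screen cutoff of 4.91%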
# GPR119 counter: GPR119 activators in beta-arrestin cells, counter-screen for GPR151 activator project, cell-based, PathHunter beta-arrestin, luminescence, triplicate | activation, % at 11.2 µM | AID 1508611, 2020 | shares compounds with GPR151 activ | 90 min; 0 = compound-well median, 100 = enzyme-acceptor control | actives 0.3% (n = 6,700);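 active = mean percent activation in the counterscreen above 29.09%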;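 also: counterscreen on off-target GPR119 to flag nonselective hits from the GPR151 activator screen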
# Starred values were filed as active, the others as inactive; . = no result given; ! = a repeat was not active.
SMILES,MITF primary,FBW7 activator,GPR151 activ,TEAD-YAP block,GPR151 confirm,GPR119 counter
C=CCN(c1ccccc1)S(=O)(=O)c1ccc(F)c(C(=O)Nc2ccccc2OC)c1,1.1,-0.1,1.7,-0.8,.,.
CCOC(=O)c1ccc(NC(=O)CSc2ccc(Br)cc2)cc1,-1.5,0.2,7.9*,2.6,-0.2,-4.2
COCc1ccc([C@@H]2C[C@H]3CN(c4ccccc4)C(=O)[C@]34CCCN24)o1,1.5,-0.1,5.6*,6.1,0.7,2.6
c1ccc(C(c2nnnn2C2CCCC2)N2CCCCCC2)nc1 (configuration not stated),0.4,-0.8,0.0,12.5,.,.
Cc1nc(-c2ccccc2)nc2[nH]c(-c3ccccc3)cc(=O)c12,7.6,0.0,-0.9,12.4,.,.
CN(C)S(=O)(=O)Nc1ccc(N2CCC(NCc3cccnc3)CC2)cc1,8.8,-0.1,-0.3,-1.8,.,.
Cc1ccc(C(=O)Nc2ccc3c(c2)OCCO3)cc1,-19.3,0.2,1.3,-0.3,.,.
O=C(NC1CC1)c1cc(=O)[nH]c2ccc(Br)cc12,3.3,-0.2,6.2*,-14.8,-0.1,19.9
CCOC(=O)c1c(NC(=O)C(C)Sc2nnc(CNC(=O)c3cccc(F)c3)n2-c2ccc(OCC)cc2)sc2c1CCC2 (configuration not stated),-8.1,0.1,-0.8,6.9,.,.
COc1ccc(/C=C2\C(=O)N(c3ccc(Cl)c(C(=O)O)c3)N=C2C)cc1OC,2.4,-0.1,5.7*,-6.1,-0.1,11.2
O=C(Nc1cccc(-c2cn3cccnc3n2)c1)c1ccc([N+](=O)[O-])cc1Cl,-3.0,0.0,1.1,13.9,.,.
CSc1cccc(NC(=S)N(Cc2ccccc2)Cc2cccs2)c1,4.8,0.5,6.5*,-4.8,0.1,9.0
CC(=O)N(C)c1ccc(NC(=O)c2ccc(Br)cc2)cc1,13.6,0.5,-1.2,-51.2,.,.
Cc1cccc(CC(Cc2nc3ccccc3[nH]2)c2nc3ccccc3[nH]2)c1 (configuration not stated),6.0,-0.2,5.6*,11.6,-0.3,-11.1
CCOC(=O)CSc1nn2c(=O)c(C)nnc2s1,3.0,-0.1,-0.9,-4.4,.,.
COc1ccccc1NC(=O)N1CCC(CN2CCOCC2)CC1,5.2,0.7,-0.8,10.4,.,.
O=C(CNC1CCCCCC1)Nc1ccccc1N1CCOCC1,26.7,0.0,0.5,3.8,.,.
Cc1ccc(C(C)C)c(OCC(=O)N/N=C/c2ccc[nH]2)c1,-9.5,0.1,-0.9,-0.8,.,.
Nc1nc(-c2ccc(C(=O)NC3CC3)cc2)nc2c1ncn2C1CCCCC1,6.5,0.2,6.2*,-8.4,0.3,3.4
CC(=O)N1CCc2cc(S(=O)(=O)NCCC(=O)NCCc3ccc(Cl)cc3)ccc21,-7.5,-0.2,6.5*,27.6,0.0,0.3
CCCCN(CC)C(=O)c1c[nH]c2ccc(S(=O)(=O)N(C)c3ccc(Cl)cc3F)cc2c1=O,-0.1,-0.1,8.3*,5.7,-0.5,-10.7
O=C1NC(=O)/C(=C\c2cc(Br)ccc2OCc2ccccc2Cl)N1,-12.6,0.2,2.2,-9.5,.,.
Oc1ccc(CCNc2nc(NC3CCN(Cc4ccccc4)CC3)nc3c2ncn3-c2ccsc2)cc1,2.4,-0.1,5.6*,24.6,0.4,9.2
COc1ccc(Br)cc1/C=C1\N=C(c2ccc(-c3ccccc3)cc2)OC1=O,-9.6,0.1,1.7,13.4,.,.
C=CCNCCC1CCC(=O)N1Cc1cn2c(C)csc2n1 (configuration not stated),22.1,0.9,12.3*,-7.0,0.2,6.8
SMILES,MITF primary,FBW7 activator,GPR151 activ,TEAD-YAP block,GPR151 confirm,GPR119 counter
CC(C)CC1(C)NC(=O)N(Cc2nnc(-c3ccccc3Br)o2)C1=O (configuration not stated),2.8,0.1,7.0*,-6.7,1.3,0.8
CCOP(=O)(CN(CCc1ccccc1)C(=S)Nc1cc(C)c(Cl)cc1OC)OCC,2.8,-0.1,-1.3,-2.1,.,.
Cc1ccc(CCNS(=O)(=O)c2ccc3c(c2)OCCN3C)cc1,1.7,-0.1,5.4*,6.8,2.5,3.6
Cc1cc(S(=O)(=O)N2CCN(C)CC2)c(C)cc1Cl,-6.1,-0.1,5.3*,-2.2,0.3,-11.5
CC(=O)Oc1ccc(C2=N/C(=C\c3ccc(C)cc3)C(=O)O2)cc1,-8.4,0.2,-4.8,-12.7,.,.
COc1ccc2c(c1OC)C(=O)NC(C)=C(C(=O)OC(C)(C)C)C2O (configuration not stated),-5.7,0.0,12.0*,8.3,0.2,-2.8
Cc1cc(C)n(-c2cccc(CN(C)C(=O)Cn3nnnc3CN3CCC(C)CC3)c2)n1,1.7,0.1,5.7*,3.5,0.0,4.0
O=C(N/N=C/c1ccccc1C(F)(F)F)c1cccs1,2.3,-0.1,-0.3,-30.2,.,.
CNC(=O)c1ccccc1Nc1nc(Nc2ccc(-n3cnc(N4CCOCC4)n3)cc2)ncc1Cl,19.9,0.1,0.6,31.2,.,.
O=C(CN1Cc2ccccc2OC(c2ccccc2)C1)NCCCn1cccn1 (configuration not stated),7.1,0.0,-0.3,-1.8,.,.
COc1ccc(Cc2nnc(N/N=C/c3cccc([N+](=O)[O-])c3)[nH]c2=O)cc1OC,-9.5,0.2,-1.0,-0.9,.,.
Cc1cc(NS(=O)(=O)c2ccc3c(c2)OCCN3C)ccc1Br,3.8,-0.1,9.0*,4.6,-0.4,-7.5
Cc1oc2c(c1C(=O)O)C(=O)c1ccccc1C2=O,-0.2,0.0,0.7,-5.7,.,.
CCOC(=O)Cn1c(=O)oc2cc(S(=O)(=O)N(CC)CC)ccc21,0.4,0.0,-1.5,-3.5,.,.
O=C(CN1CCN(S(=O)(=O)c2ccc(Cl)cc2)CC1)c1ccc(F)cc1,-7.1,0.0,14.7*,-5.5,-0.6,-6.1
CCCNC(=O)c1csc(-c2c(C)nn(C)c2C)n1,27.0,0.0,5.2*,-4.8,0.1,10.1
N#CSc1ccc(N=Cc2c(O)n(-c3ccc(Cl)cc3)c(=O)[nH]c2=O)cc1,10.0,-0.7,0.0,7.4,.,.
COC(=O)c1ccc(C2C3=C(CC(c4ccc(C)cc4)CC3=O)Nc3ccccc3N2C(C)=O)cc1 (configuration not stated),17.4,0.4,6.6*,15.3,0.2,5.4
CCN(Cc1ccccc1)C(=O)CC1(c2ccccc2C)CC(=O)N(CCN(C)C)C1=O (configuration not stated),-8.5,0.1,-0.6,1.9,.,.

# Screens from PubChem.
